This is an account of results in PubChem BioAssay (NCI).

Common to all, as to test: NCI-60 one-dose screen, 48 h (100 = growth as untreated, 0 = no growth, -100 = all killed)
Common to all, as to settings: 10 µM unless noted

Test [1] has as its system EKVX NSCLC.
Test [2] has as its system SN12C renal.
Test [3] relates to UO-31 renal.
Test [4] has as its system TK-10 renal.
Test [5] has as its system ACHN renal.
In test [6] the test system is CAKI-1 renal.
For test [7], the system named is CCRF-CEM leukemia.
For test [8], the system named is MOLT-4 leukemia.
In test [9] the test system is SR leukemia.
The test system of test [10] is RPMI-8226 leukemia.
Test [11] has as its system OVCAR-8 ovarian.
For test [12], the system named is OVCAR-5 ovarian.
Test [13] relates to OVCAR-4 ovarian.
Test [14] concerns SK-OV-3 ovarian.
In test [15] the test system is IGROV1 ovarian.
Test [16] relates to OVCAR-3 ovarian.
In test [17] the test system is HS 578T breast.
The subject of test [18] is T-47D breast.
Test [19] has as its system NCI/ADR-RES ovarian.
Test [20] concerns A498 renal.

Structures are written as SMILES. Compounds without any hit were thinned out: in the full panel of roughly 83,000, 20% have a hit.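 Note: values are percent growth. 100 is the growth of untreated cells, values between 100 and 0 indicate rising inhibition; between -100 and 0 indicates cell death.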 Values without a mark were called inactive. Active and inactive are the calls of the source. Rule for the calls: active = growth percent below 10; inactive = the rest.

Turning to `CN1CCc2c(sc3ncnc(N/N=C/c4ccc(Cl)c(Cl)c4)c23)C1`, the growth in [1] was 60.8%; in test [2] it was 81.2%; in test [3], 29.7%; in test [4] it was 137%; in test [5], -84.7% (active); in test [6], 10.6%. The growth is 8.1% (active) in test [7]; 26.6% in test [8]; -22.8% (active) in test [9]; 41.4% in [10]; 31.8% in [11]; 71.4% in test [12]. The growth in test [13] is 20.9%; in test [14] it was 28.3%; in test [15] it was 73.2%; in test [16], 71.5%; in test [17], 78.5%; in [18], 90.4%.
Take `C=CCn1c(SCC(=O)c2ccc(Br)cc2)nnc1-c1c[nH]c2ccccc12`: the growth in test [1] is 92.8%; in test [2], 95.6%; in test [3], 68.4%; in [4], 134%; in test [5] it was 88.3%; in test [6] it was 90.2%. Moreover, the growth is 97.9% in [7]; 91.2% in test [8]; 88.7% in test [9]; 98.8% in test [10]; 96.8% in [12]; 109% in [13]. Moreover, the growth in [14] is 113%; in test [15] it was 86.7%; in test [16], 110%; in test [17], 106%; in test [19], 98.8%; in test [18] it was 97%.
Turning to `Nc1cc(-c2c[nH]c3ccc(Cl)cc23)nc2cc(-c3c[nH]c4ccc(Cl)cc34)nn12`, the growth in test [1] is 54.4%; in [2], 70.8%; in [3], 61.3%; in test [4] it was 66.2%; in test [5], 24.3%; in test [20], 32.2%. Moreover, the growth in test [7] is 42%; in test [8], 33.3%; in test [9], 10.1%; in test [10], 59.4%; in [12] it was 59.7%; in test [13] it was 58.6%. Also, the growth in [15] is 41.7%; in test [16], 75.9%; in test [17] it was 74.3%; in test [19], 60.4%; in [18], 51.6%.
Regarding `COc1ccc(-c2nc3ccc(-c4nnc(SCC(=O)Nc5ccc(C(=O)/C=C/c6ccccc6)cc5)o4)cc3[nH]2)cc1OC`, the growth in [1] was 104%; in test [2], 94.8%; in [3], 88.5%; in [4] it was 133%; in test [5], 96.3%; in test [20], 112%. The growth in test [7] is 88.4%; in [8], 80.5%; in test [9] it was 83.6%; in [10], 64%; in test [11], 104%; in test [12] it was 99.4%. In addition, the growth in test [13] was 109%; in test [14], 117%; in [15], 96.4%; in [16] it was 114%; in test [17], 96.1%; in test [18], 86.9%.
In the case of `C=CCn1c(SCC(=O)c2ccccc2)nnc1-c1c[nH]c2ccccc12`, the growth in test [1] was 95.8%; in test [2], 92.7%; in test [3] it was 65.7%; in test [4], 144%; in test [5] it was 93.8%; in [6], 83.1%. Further, the growth in [7] is 91.2%; in test [8], 92.8%; in [9] it was 76.5%; in [10], 86.6%; in test [11] it was 95.4%; in [12], 103%. Further, the growth in [13] was 97.5%; in test [15], 88.4%; in test [17], 97%; in test [19] it was 97.4%; in [18], 95%.
`Cn1ccnc1C(=O)/C=C/c1ccc(NC(=O)Nc2ccccc2)cc1`: the growth in test [1] is 16.5%; in test [2], 45.6%; in test [3] it was 40.7%; in test [4], 85.9%; in [5] it was 26.8%; in test [6], 31.9%. Besides, the growth was 7.34% (active) in test [7]; 4.35% (active) in test [8]; -3.08% (active) in test [9]; 8.95% (active) in test [10]; -1.17% (active) in test [11]; 14.8% in test [12]. Moreover, the growth in [13] was 42.7%; in test [15], 19.2%; in [16] it was 6.45% (active); in test [17], 5.48% (active); in test [19] it was 22.2%; in test [18], 15.7%.
With `Nc1nc(N)c2c(n1)NC(c1ccc(C(F)(F)F)cc1)CC(c1ccc(Nc3nc(NCCO)nc(Nc4ccc(Cl)cc4)n3)cc1)=N2` (stereo not drawn), the growth is -47.3% (active) in test [1]; -40.2% (active) in [2]; -48.6% (active) in test [3]; 91.1% in test [4]; -90.2% (active) in test [5]; -88.1% (active) in [6]. Moreover, the growth was -5.25% (active) in test [7]; -15.2% (active) in test [8]; -31.7% (active) in test [9]; -36.9% (active) in [10]; -26.1% (active) in [11]; -88.7% (active) in test [12]. In addition, the growth in test [13] is -9.44% (active); in test [14], -26% (active); in test [15], -67.7% (active); in test [16] it was -20.9% (active); in test [17] it was -10.5% (active); in test [19], -29.3% (active). The growth in test [18] is 36%.
As to `C#Cc1nc(C2=C(C)C(OC(=O)CCC(=O)O)CC2)cs1` (stereo not drawn), the growth in test [1] was 99.2%; in test [2], 101%; in test [3], -19.3% (active); in test [4], 157%; in test [5], 103%; in test [6], 101%. In addition, the growth in test [7] is 93.9%; in test [8] it was 106%; in test [9], 64.1%; in test [10] it was 102%; in test [12], 125%; in test [13], 108%. Also, the growth was 125% in test [14]; 5.79% (active) in test [15]; 121% in test [16]; 92.5% in test [17]; 89.7% in test [19]; 98% in [18].
